Hits are enriched below; roughly 3.5% of the tested compounds scored in any of these assays.
MITF primary = inhibitors of human MITF | O75030 | AlphaScreen MITF homodimerization, bead proximity signal | inhibition, % at 2.6 µM | hit rate 0.91% among 650,000; in the data active = inhibition above about 50%;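 also: 0% = vehicle wells with protein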
Target sequence (O75030 whole entry, looked up): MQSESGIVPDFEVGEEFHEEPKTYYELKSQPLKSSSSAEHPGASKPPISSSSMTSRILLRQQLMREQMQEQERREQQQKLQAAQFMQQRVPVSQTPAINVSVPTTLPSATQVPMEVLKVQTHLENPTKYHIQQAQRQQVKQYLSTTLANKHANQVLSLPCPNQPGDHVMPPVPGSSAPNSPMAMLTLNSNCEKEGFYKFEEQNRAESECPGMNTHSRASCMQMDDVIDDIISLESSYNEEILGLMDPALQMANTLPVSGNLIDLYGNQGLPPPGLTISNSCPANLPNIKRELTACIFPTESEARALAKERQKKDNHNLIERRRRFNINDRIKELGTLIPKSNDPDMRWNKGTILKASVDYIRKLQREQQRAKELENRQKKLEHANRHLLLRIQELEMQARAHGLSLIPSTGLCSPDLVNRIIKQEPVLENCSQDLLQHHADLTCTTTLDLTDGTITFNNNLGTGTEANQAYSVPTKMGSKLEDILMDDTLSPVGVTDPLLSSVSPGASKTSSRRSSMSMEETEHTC
TEAD-YAP inh = TEAD-YAP interaction inhibition; HEK-TIYL cells, TEAD-Gal4/YAP UAS-luciferase luminescence; inhibition, % at 9.12 µM; hit rate 1.4% among 640,000; AID 1259422; in the data active = inhibition above about 32%;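 also: 0% = median of test compound wells and 100% = reference inhibitor wells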
GPR151 ag = human GPR151 activation; PathHunter beta-arrestin GPR151 cells, luminescence; activation, % at 11.2 µM; hit rate 1% among 650,000; in the data active = activation above about 4.9%;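 also: 0% = median of compound wells and 100% = cells with positive control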
FBW7 act = activators of human E3 ligase FBW7; hit rate 0.13% among 650,000; Q969H0; AlphaScreen FBW7–phospho-cyclin E peptide binding, activator screen; normalized activity (activation), % at 26.1 µM; in the data active = normalized activity above about 1.9%;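 also: purified mutant Fbw7 with reduced substrate affinity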
GPR151 conf act = human GPR151 activation, confirmation screen. shares compounds with GPR151 ag. GPR151 PathHunter beta-arrestin cells, luminescence, 90 min; % of EA-reagent control over plate median. activation, % at 11.2 µM. 6,700 tested, under 10 active. AID 1508609;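 active = mean percent activation across replicates above the confirmation screen cutoff of 4.91%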
GPR119 ag = GPR119 activation, counter-screen for GPR151 activators; shares compounds with GPR151 ag; GPR119 PathHunter beta-arrestin cells, luminescence, 90 min; 0 = compound-well median, 100 = enzyme-acceptor control; activation, % at 11.2 µM; hit rate 0.3% among 6,700; AID 1508611;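 active = mean percent activation in the counterscreen above 29.09%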;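 also: counterscreen on off-target GPR119 to flag nonselective hits from the GPR151 activator screen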
Starred values were filed as active, the others as inactive; ! = a repeat was not active.

O=[N+]([O-])c1ccc(Nc2nc(-c3ccccc3)cs2)cc1 was read as MITF primary 23, TEAD-YAP inh -36, GPR151 ag 6.1*, FBW7 act 1, GPR151 conf act 1 and GPR119 ag 15.
For CC(C)OCCNC(=O)CC1C(=O)NCCN1Cc1cccc(F)c1 (configuration not stated) the results were MITF primary 8, TEAD-YAP inh 5, GPR151 ag 2 and FBW7 act 0.
COc1cc(/C=N/NC(=O)c2ccc(N(C)S(=O)(=O)c3ccccc3)cc2)ccc1O was read as MITF primary 5, TEAD-YAP inh -9, GPR151 ag 9.3*, FBW7 act 0, GPR151 conf act 1 and GPR119 ag -3.
For CC1CN(C(=S)NC(=O)C(C)(C)C)CC(C)O1 (configuration not stated) the results were MITF primary -4, TEAD-YAP inh -2, GPR151 ag 7.3*, FBW7 act 0, GPR151 conf act 1 and GPR119 ag -5.
`CCOc1ccc(-n2nnnc2SCC(=O)N2CCOCC2)cc1` gave MITF primary -14, TEAD-YAP inh 3, GPR151 ag 5.3*, FBW7 act 0, GPR151 conf act 0 and GPR119 ag 6.
For COc1ccc(C(C)(C)C)cc1NC(=O)COn1nnc2ccc(C(F)(F)F)cc21 the results were MITF primary -9, TEAD-YAP inh 15, GPR151 ag 5.1*, FBW7 act 0, GPR151 conf act 0 and GPR119 ag 5.
For COc1cccc2cc(C(=O)C3=C(O)C(=O)N(Cc4ccco4)C3c3cccnc3)oc12 (configuration not stated) the results were MITF primary -2, TEAD-YAP inh 11, GPR151 ag 5.4*, FBW7 act 0, GPR151 conf act 0 and GPR119 ag 9.
O=C(CCC(=O)N/N=C/c1cccc([N+](=O)[O-])c1)N/N=C/c1cccc([N+](=O)[O-])c1 was read as MITF primary -5, TEAD-YAP inh 2, GPR151 ag -1 and FBW7 act 0.
CCOC(=O)c1c(NC(=O)c2ccccc2Oc2ccccc2)sc2c1CCCCC2 was read as MITF primary -12, TEAD-YAP inh -10, GPR151 ag -1 and FBW7 act 0.
For CCOc1cc(Cl)c(/C=C2/NC(=O)NC2=O)cc1OCC the results were MITF primary 4, TEAD-YAP inh -11, GPR151 ag -1 and FBW7 act 0.
COc1cc(CO)ccc1OCc1cccc(F)c1 was read as MITF primary -22, TEAD-YAP inh -44, GPR151 ag -1 and FBW7 act 0.
Screening CCC(CC)NC(=O)c1ccc(C)c([N+](=O)[O-])c1 returned MITF primary 1, TEAD-YAP inh -1, GPR151 ag 5.2*, FBW7 act 0, GPR151 conf act 1 and GPR119 ag 0.
Screening CCCCn1c(CNC(=O)c2ccc(OC)cc2)nnc1SCC(=O)OCC returned MITF primary 14, TEAD-YAP inh 2, GPR151 ag 6.4*, FBW7 act 0, GPR151 conf act 1 and GPR119 ag 0.
`Cc1c(Cl)cccc1-n1c(C)cc(/C=N/n2cnnc2)c1C` gave MITF primary 5, TEAD-YAP inh 5, GPR151 ag 0 and FBW7 act 0.
`COc1ccc(CCNC(=O)c2cccc(Nc3ccc4ncccc4c3)n2)cc1` gave MITF primary 12, TEAD-YAP inh 10, GPR151 ag 1 and FBW7 act 0.
For NC(N)=NC(N)=Nc1cccc(Cl)c1 the results were MITF primary -4, TEAD-YAP inh 4, GPR151 ag 10*!, FBW7 act 0, GPR151 conf act -1 and GPR119 ag -10.
Screening CCCCn1c(C)cn2c3c(=O)n(CCN4CCCCC4)c(=O)n(C)c3nc12 returned MITF primary 12, TEAD-YAP inh 1, GPR151 ag 1 and FBW7 act 0.
For COc1ccc(CN(C)CCN(C)C)cc1OC the results were MITF primary 16, TEAD-YAP inh -7, GPR151 ag 0 and FBW7 act 0.
`Cc1cc(C)cc(NC(=O)CC2CC3CCC2C3)c1` (configuration not stated) gave MITF primary 0, TEAD-YAP inh 0, GPR151 ag 8.7*, FBW7 act 0, GPR151 conf act -1 and GPR119 ag -2.
`O=S(=O)(c1cccc2cnccc12)N1CCCNCC1` gave MITF primary 0, TEAD-YAP inh 14, GPR151 ag 9.3*!, FBW7 act 0, GPR151 conf act 1 and GPR119 ag -2.
`CSCC(=O)N1CCC2(CC1)CC2C(=O)Nc1cccc(F)c1` (configuration not stated) gave MITF primary 8, TEAD-YAP inh -9, GPR151 ag 3 and FBW7 act 0.
`Cc1nc(NC(=O)c2ccccc2F)sc1C(=O)O` gave MITF primary 18, TEAD-YAP inh 5, GPR151 ag -6 and FBW7 act 1.
Screening O=C(NCCCN1CCCC1)c1cc2c(s1)-c1ccccc1SC2 returned MITF primary 12, TEAD-YAP inh -5, GPR151 ag 6.0*, FBW7 act 0, GPR151 conf act -1 and GPR119 ag -17.
For COc1ccccc1N1CCN(C(=O)Cn2cnc3scc(-c4ccc(C)cc4)c3c2=O)CC1 the results were MITF primary -9, TEAD-YAP inh 5, GPR151 ag -1 and FBW7 act 0.
C(=N\Nc1nc2ccccc2[nH]1)/c1cccc(/C=N/Nc2nc3ccccc3[nH]2)c1 was read as MITF primary 8, TEAD-YAP inh -12, GPR151 ag 2 and FBW7 act 0.
`O=C1N(Cc2ccc(F)cc2F)CCN1c1ccc2c(c1)OCO2` gave MITF primary 12, TEAD-YAP inh -52, GPR151 ag 9.8*, FBW7 act 0, GPR151 conf act 0 and GPR119 ag 9.
For COc1ccc(C(=O)Nc2cc(C(=O)N3CCCCCC3)ccc2N2CC3CC(C2)c2cccc(=O)n2C3)cc1 (configuration not stated) the results were MITF primary -6, TEAD-YAP inh -5, GPR151 ag 1 and FBW7 act 0.
`O=C(O)CC1c2ccccc2CCN1S(=O)(=O)c1ccc(Cl)cc1` (configuration not stated) gave MITF primary 9, TEAD-YAP inh -1, GPR151 ag 6.0*, FBW7 act 0, GPR151 conf act 2 and GPR119 ag 12.
CCCC(=O)Nc1ccccc1NC(=O)COc1ccccc1OC was read as MITF primary 1, TEAD-YAP inh -12, GPR151 ag 0 and FBW7 act 0.

Screening results (PubChem)
